Assay outcomes: PubChem, Broad Institute
LMP1 NFkB inh – inhibitors of Epstein-Barr LMP1-induced NF-kappaB reporter | LMP1-induced NF-kappaB luciferase reporter cells, luminescence | inhibition, % at 12.5 µM | 350,000 compounds, 0.69% hits; in the data active = inhibition above about 41%; inconclusive = no clear call, values can overlap the other calls;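 also: 0% = neutral control wells and 100% = reference inhibitor control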
aSyn UTR inh – MLPCN primary screen, SNCA 5' untranslated region; inhibition, % (tested at 7.5 µM); alpha-synuclein 5'UTR reporter, inhibitor activity; 300,000 compounds, 0.82% hits; in the data active = inhibition above about 60%; inconclusive = no clear call, values can overlap the other calls;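 also: H4 neuroglioblastoma cells stably carrying SNCA 5'UTR luciferase fusion; 0% = DMSO wells and 100% = positive control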
MITF TRPM1 inh – inhibitors of MITF-driven TRPM1 promoter in melanoma cells. SK-MEL-5 TRPM1 promoter luciferase, 24 h. inhibition, % at 12.5 µM. 330,000 compounds, 0.83% hits;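 active = mean inhibition across replicates of 60% or more, whatever share of single replicates reaches that level; inconclusive = some that reach 60%, reason not given; inactive = mean inhibition across replicates below 60%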
PAX8 inh HTS – inhibitors of PAX8 transcriptional activity in RMG-I cells; 360,000 compounds, 1.2% hits; AID 652154; RMG-I TPO-luciferase reporter, SteadyGlo, 24 h; inhibition, % at 12.6 µM;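 active = mean replicate inhibition at least 60% with every replicate also reaching 60%; inconclusive = only one of the two criteria is met; inactive = mean below 60% and not all replicates reaching 60%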;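 also: luciferase light reporting Pax8 driven TPO promoter activity; plate controls were median of neutral control wells for no effect and mitoxantrone controls for full effect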
Shn3 3UTR inh – Schnurri-3 reporter inhibition in Clone20 osteoblasts. Clone20 osteoblast Shn3 3'UTR firefly luciferase, 24 h. inhibition, % at 12.5 µM. 360,000 compounds, 0.52% hits;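 active = mean inhibition of at least 75% with every replicate also reaching 75%; inconclusive = mean inhibition at least 75% but some replicate below; inactive = mean inhibition below 75%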;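 also: 0% = median of neutral control wells and 100% = pilot-screen positive control compound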
* hit, by the source's call; u = inconclusive; x = no result shown. This is a sample that favours compounds with a hit; in the whole collection about 2.1% have one here.

SMILES	LMP1 NFkB inh	aSyn UTR inh	MITF TRPM1 inh	PAX8 inh HTS	Shn3 3UTR inh
C[C@H](CO)NC(=O)[C@@H]1C[C@H]1[C@@H](NP(=O)(c1ccccc1)c1ccccc1)c1ccccc1	-1	11	-4	-4	-29
CC1CN(c2ncc(/C=N/NC(=O)c3ccccc3O)s2)CC(C)O1 (configuration not stated)	-4	0	-4	-15	-16
CCOC(=O)C(=Cc1ccc(Br)cc1)C(=O)OCC	6	-121	4	17	-10
Cc1ccc(C)c2c1CCC(=Cc1ccccc1[N+](=O)[O-])C2=O	3	x	x	13	15
CN1CCN(C(c2ccc(C(F)(F)F)cc2)c2cc(Cl)c3cccnc3c2O)CC1 (configuration not stated)	x	53	x	u	x
COc1ccc(S(=O)(=O)N(C)C[C@H]2Oc3ccc(NC(=O)CCC(F)(F)F)cc3C(=O)N([C@H](C)CO)C[C@@H]2C)cc1	-20	x	-3	7	-3
CCCCn1c2ccccc2c2nnc(SCC(=O)NC3=NN=C(c4ccccc4)CS3)nc21	x	-13	x	77*	x
COc1ccccc1/C=N\NC(=O)c1c(C)nc2ccc(Cl)cn12	1	-13	-4	-2	9
CCc1ccc(/C=C2\SC(=S)N(CCCC(=O)NCCCN3CCOCC3)C2=O)cc1	36	x	x	62*	77
CC(C)c1ccc(NC(=O)Nc2nc(C(N)C(C)C)cs2)cc1 (configuration not stated)	x	x	x	43	14
O=C(N/N=C/c1c(O)ccc2ccccc12)c1cccnc1	51*	93*	49	70*	85
CN(CC(O)COc1ccc(OCC(O)CN(C)C2CCCCC2)cc1)C1CCCCC1 (configuration not stated)	-4	-11	-12	x	5
Cc1ccc(CNC(=O)Cc2ccc(-n3cccc3)cc2)cc1	-12	-3	11	23	-9
O=S(=O)(Nc1nc2ccccc2nc1N1CCc2ccccc2C1)c1ccc(Br)cc1	-14	x	-28	-12	-46
O=[N+]([O-])c1ccc(Cl)cc1C=NNc1ccccn1	-4	x	8	28	-14
O=C(Cn1cc(C(F)(F)F)cc(Cl)c1=O)NCCc1ccccc1	-10	-33	-4	9	96*
CC1CCCC(NC(=O)COC(=O)Cc2cn3ccsc3n2)C1C (configuration not stated)	-3	x	-3	14	-3
O=C(CSc1ncnc2ccccc12)Nc1ccc2c(c1)OCCO2	4	-43	-19	-8	-8
CN(C)CCCC1(c2ccc(F)cc2)OCc2cc(C#N)ccc21 (configuration not stated)	54*	1	7	-21	4
S=c1sc2c(Cl)ncnc2n1-c1ccccc1	27	93*	70*	93*	-7
O=C(NC1CCCC(C(F)(F)F)C1)c1ccc([N+](=O)[O-])o1 (configuration not stated)	-13	x	66*	76*	46
COc1ccc(/C=C(/NC(=O)c2ccc(OC)cc2)C(=O)NCCc2c[nH]c3ccccc23)cc1	0	-1	5	23	-9
O=C(Cc1ccccc1)NC1CCN(S(=O)(=O)c2ccc(C(=O)O)cc2)CC1	-1	20	15	x	-5
CCOC(=O)N1CCN(C(=O)CS(=O)(=O)c2cn(Cc3ccc(F)cc3)c3ccccc23)CC1	2	-1	x	18	-5
CC(C)c1ccc(NC(=O)Nc2nc(C(N)COCc3ccccc3)cs2)cc1 (configuration not stated)	x	x	x	-6	93*
SMILES	LMP1 NFkB inh	aSyn UTR inh	MITF TRPM1 inh	PAX8 inh HTS	Shn3 3UTR inh
O=C(Cn1ncc(Cl)c(Cl)c1=O)NC1CCS(=O)(=O)C1 (configuration not stated)	-1	-16	19	27	3
Cc1ccc(S(=O)(=O)N(C)C[C@@H]2OCCCC[C@H](C)Oc3ccc(NS(=O)(=O)c4ccc(F)cc4)cc3C(=O)N([C@H](C)CO)C[C@@H]2C)cc1	x	x	x	70*	x
c1ccc(CN=C(NCc2ccccc2)NCc2ccccc2)cc1	-5	x	16	13	83*
COc1ccc(S(=O)(=O)N(C)C[C@H]2Oc3ccc(NC(=O)Nc4ccc(C(F)(F)F)cc4)cc3CC(=O)N([C@H](C)CO)C[C@@H]2C)cc1	x	x	x	79*	x
CCCNC(=O)c1nnsc1S(=O)(=O)c1ccc(Cl)cc1	u	x	86*	112*	92*
CSc1nc(N)nc2c1ncn2CC(=O)N1CCN(Cc2c(C)cc(C)cc2C)CC1	38	x	29	-29	89*
O=C(O)CSCC(=O)Nc1ccc(Cl)cc1C(F)(F)F	3	17	-9	3	0
CCOC(=O)/C=C/C(=O)Nc1cc(S(=O)(=O)Nc2ccc(OC)cc2)ccc1N1CCOCC1	-21	x	55	98*	10
CC1(C)Cc2nc3sc4c(SCC(=O)O)ncnc4c3cc2CO1	52*	47	15	39	10
CO[C@H]1CN(C)C(=O)c2cc(NC(=O)c3cnccn3)ccc2OC[C@@H](C)N(C(=O)C2CC2)C[C@@H]1C	x	x	x	-13	x
COc1ccc(C(CCNC(C)c2ccccc2)c2ccc(F)cc2)cc1 (configuration not stated)	-8	4	70*	81*	75
O=C(O)CCS(=O)(=O)c1nc(-c2cccs2)cc(C(F)(F)F)n1	-1	-38	3	x	-18
Cc1noc(C)c1S(=O)(=O)Nc1ccc2c(c1)C(=O)N([C@H](C)CO)C[C@@H](C)[C@H](CN(C)Cc1ccc(C(F)(F)F)cc1)OCCCC[C@H](C)O2	x	x	x	72*	x
CC1=NN(c2nc(-c3ccc(C)cc3)cs2)C(=O)C1N=Nc1ccc(C(N)=O)cc1 (configuration not stated)	13	86*	102*	3	66
C[C@@H]1CCCCO[C@H](CN(C)Cc2ccccc2)[C@@H](C)CN([C@H](C)CO)C(=O)c2cc(NC(=O)c3ccccc3)ccc2O1	-1	x	x	1	90*
O=C(NCc1cccnc1)c1ccc(NC(=O)c2ccc(Br)cc2)cc1	-11	17	-2	1	63
Cc1ccnc(NC(=O)c2cc3ccccc3o2)c1	39	97*	40	58	57
CCCn1c2ccccc2c2nnc(SCC(=O)OC)nc21	-2	16	4	x	9
O=C(Nc1cc(Cl)ccc1-n1cncn1)c1ccc([N+](=O)[O-])s1	-4	-10	62*	x	60
O=C(CCl)Nc1cn(-c2ccccc2)nc1-c1ccccc1	-17	-47	74*	-25	-17
C[C@@H]1CCCCO[C@@H](CN(C)Cc2ccc(C(F)(F)F)cc2)[C@H](C)CN([C@H](C)CO)C(=O)c2cc(NC(=O)c3ccccc3)ccc2O1	x	x	x	91*	x
CCN(CC)CCN1C(=O)c2ccccc2NC1c1cc(OC)c(OC)c(OC)c1 (configuration not stated)	1	-6	5	x	13
CC(=O)c1ccc(N2CCN(S(=O)(=O)c3ccc4c(c3)CC(C)N4C(=O)C3CC3)CC2)cc1 (configuration not stated)	33	15	28	20	88*
